# Screens from PubChem BioAssay.
# FBW7 activator: FBW7 E3 ligase activators, primary screen, biochemical, AlphaScreen, human. AlphaScreen FBW7–phospho-cyclin E peptide binding, activator screen. F-box/WD repeat-containing protein 7 (Homo sapiens), Q969H0. AID 1259310, 2017. normalized activity (activation), % at 26.1 µM. 650,000 compounds, 0.13% hits; in the data active = normalized activity above about 1.9%;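 also: purified mutant Fbw7 with reduced substrate affinity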
# GPR151 ag: activators of human GPR151, primary screen, cell-based, PathHunter beta-arrestin, luminescence. PathHunter beta-arrestin GPR151 cells. 650,000 compounds, 1% hits. G-protein coupled receptor 151 (Homo sapiens), Q8TDV0. AID 1508602, 2020. activation, % at 11.2 µM; in the data active = activation above about 4.9%;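 also: 0% = median of compound wells and 100% = cells with positive control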
# Target sequence (Q8TDV0 whole entry, looked up): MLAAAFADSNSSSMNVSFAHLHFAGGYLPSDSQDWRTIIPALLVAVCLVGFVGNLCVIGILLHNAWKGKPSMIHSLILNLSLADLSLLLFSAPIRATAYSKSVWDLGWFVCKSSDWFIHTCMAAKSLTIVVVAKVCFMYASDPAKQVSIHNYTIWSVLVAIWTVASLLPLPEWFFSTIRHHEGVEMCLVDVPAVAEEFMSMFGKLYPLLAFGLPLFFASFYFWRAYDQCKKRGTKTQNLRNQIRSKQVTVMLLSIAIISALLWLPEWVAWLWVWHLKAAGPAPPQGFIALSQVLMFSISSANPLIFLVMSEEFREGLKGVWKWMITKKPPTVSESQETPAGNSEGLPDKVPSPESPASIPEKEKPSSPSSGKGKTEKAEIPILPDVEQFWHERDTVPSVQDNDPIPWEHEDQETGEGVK
# MITF primary: MITF inhibitors, primary screen, biochemical, AlphaScreen, human | 650,000 compounds, 0.91% hits | AlphaScreen MITF homodimerization, bead proximity signal | inhibition, % at 2.6 µM | Microphthalmia-associated transcription factor (Homo sapiens), O75030; in the data active = inhibition above about 50%;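 also: 0% = vehicle wells with protein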
# TEAD-YAP block: TEAD-YAP interaction inhibition, primary screen, TEAD-YAP interaction inhibitor project, luminescence, HEK-TIYL cells. 640,000 compounds, 1.4% hits. inhibition, % at 9.12 µM. AID 1259422, 2018. TEAD-Gal4/YAP UAS-luciferase luminescence; in the data active = inhibition above about 32%;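 also: 0% = median of test compound wells and 100% = reference inhibitor wells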
# GPR151 conf act: GPR151 activators, triplicate retest, confirmation, cell-based, PathHunter beta-arrestin, luminescence; shares compounds with GPR151 ag; GPR151 PathHunter beta-arrestin cells, 90 min; % of EA-reagent control over plate median; activation, % at 11.2 µM; 6,700 tested, under 10 active; AID 1508609, 2020;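 active = mean percent activation across replicates above the confirmation screen cutoff of 4.91%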
# GPR119 ag: GPR119 activators in beta-arrestin cells, counter-screen for GPR151 activator project, cell-based, PathHunter beta-arrestin, luminescence, triplicate | shares compounds with GPR151 ag | 90 min; 0 = compound-well median, 100 = enzyme-acceptor control | activation, % at 11.2 µM | 6,700 compounds, 0.3% hits | AID 1508611, 2020;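 active = mean percent activation in the counterscreen above 29.09%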;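 also: counterscreen on off-target GPR119 to flag nonselective hits from the GPR151 activator screen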
# The depositor's hits bear a star; nt = no result shown. Only some compounds are listed: those with a hit (about 3.4% of all), similar ones and a draw of the others.
SMILES,FBW7 activator,GPR151 ag,MITF primary,TEAD-YAP block,GPR151 conf act,GPR119 ag
COC(=O)CCC(=O)OC1(C)C(=O)C=C2C=C(C3CC3)OC=C2C1=O (stereo unspecified),0,5.8*,17,nt,0,9
COc1ccc(NC(=O)C2CC(=O)NC(Nc3ccc(C)cc3C)=N2)cc1 (stereo unspecified),0,12*,7,7,1,-13
CCCC(=O)Nc1ccc(C(=O)N2CCN(c3cccc(Cl)c3)CC2)cc1,0,6.3*,12,-8,-1,6
CCCCn1c(=NC(=O)C(C)(C)C)c(C(=O)OCC)cc2c(=O)n3ccccc3nc21,0,5.3*,1,10,0,14
C=CCOc1ccccc1CN1CCN(Cc2ccsc2)C(CCO)C1 (stereo unspecified),0,6.1*,1,2,-1,-5
CC(=O)O[C@H]1C(=O)[C@@]2(C)[C@H]([C@H](OC(=O)[14c]3[14cH][14cH][14cH][14cH][14cH]3)[C@]3(O)C[C@H](OC(=O)[C@H](O)[C@@H](NC(=O)c4ccccc4)c4ccccc4)C(C)=C1C3(C)C)[C@]1(OC(C)=O)CO[C@@H]1C[C@@H]2O,0,2,-31,nt,nt,nt
O=C1NC(=S)NC(=O)C1=Cc1ccc(-c2ccc(N3CCCCC3)c([N+](=O)[O-])c2)o1,0,12*,34,-51,0,0
COc1ccc(/C(C)=N/NC(=O)c2cccc(F)c2)cc1OC,0,-1,-9,-12,nt,nt
Oc1ccc2ccccc2c1/C=N/c1ccccn1,0,0,1,1,nt,nt
Cc1cccc(-n2cc(-c3ccccc3)c3c(N4CC(C)CC(C)C4)ncnc32)c1 (stereo unspecified),0,0,-2,2,nt,nt
CC(C)(C)c1ccc(C(=O)On2c(-c3ccccc3F)nc3ccccc3c2=O)cc1,0,5.9*,3,0,1,14
COc1ccc(/C=C2\SC(=S)N(c3ccc(O)c(C(=O)O)c3)C2=O)cc1,0,-1,0,6,nt,nt
CCc1cc2c(SCC(=O)Nc3ccc(Br)cc3)ncnc2s1,0,0,-5,10,nt,nt
Cc1ccc(-n2c(-c3ccncc3)n[nH]c2=S)cc1,0,-1,-5,11,nt,nt
c1ccc(CNc2ccnc3c(-c4cc5ccccc5o4)cnn23)nc1,0,-1,12,-70,nt,nt
O=C(CCC1CCCCC1)Nc1nn[nH]n1,0,7.7*,1,1,1,4
CC1(C)Cc2c(sc(NC(=O)c3ccccc3F)c2C(N)=O)C(C)(C)N1,0,6.3*,3,5,0,2
CCC(C)OC(=O)C1=C(C)NC2=C(C(=O)CC(c3ccc(OC)cc3)C2)C1c1cc(OC)c(OC)cc1Br (stereo unspecified),-1,7.5*,-2,11,2,6
O=C(c1cccnc1)N1CCN(Cc2ccc([N+](=O)[O-])cc2)CC1,0,0,-14,1,nt,nt
COc1cccc(CN2CCN(Cc3ccccc3O)CC2CCO)c1 (stereo unspecified),0,8.1*,-6,-7,0,-1
Cc1cc(OCC(=O)Nc2ccccc2C(=O)O)ccc1C(C)C,0,-1,16,-27,nt,nt
O=C(CN1CCN(S(=O)(=O)c2ccc(Cl)cc2)CC1)c1ccc(F)cc1,0,15*,-7,-6,-1,-6
CCS(=O)(=O)c1c(S(=O)(=O)CC)c2ccc(C(C)=O)cn2c1C(=O)c1ccccc1,0,0,-1,-1,nt,nt
COc1ccc(OC)c(-c2cc(C(=O)Nc3ccc(OC)c(OC)c3)no2)c1,0,1,-1,-5,nt,nt
COc1ccc(OC)c(Cc2nnc(CCC(=O)NCc3nc4ccccc4s3)o2)c1,0,6.3*,-6,-9,1,12
SMILES,FBW7 activator,GPR151 ag,MITF primary,TEAD-YAP block,GPR151 conf act,GPR119 ag
O=C(CSc1nnc(-c2cccnc2)o1)c1cc2ccccc2oc1=O,1,6.2*,14,5,-1,-5
Cc1ccc(NC(=O)NC2(C(=O)NCc3ccncc3)CCCCC2)cc1,0,5.4*,-11,-12,-1,2
CN1CCN(CC(=O)c2cccs2)CC1,0,-1,34,-4,nt,nt
CCCCCCc1cc(O)c2c(C)cc(=O)oc2c1,0,7.0*,-4,-1,0,12
CC1=NN(C(=O)c2cc3c(C)nn(-c4ccccc4)c3s2)C(O)(C(F)(F)F)C1 (stereo unspecified),0,5,7,6,nt,nt
O=C1NC2=C(C(=O)OC2)C(c2ccc(F)c(F)c2)N1 (stereo unspecified),0,2,-2,9,nt,nt
CCOc1ccc(NCc2ccccc2O)cc1,0,1,-3,-26,nt,nt
FC(F)(F)c1ccc(-c2cnnc(N3CCN(Cc4cccnc4)CC3)n2)cc1,0,6.0*,-2,6,0,-2
Cc1ccc(N2C(=O)C3CC=CC(C)C3C2=O)cc1 (stereo unspecified),0,12*,7,-17,0,-4
CCCCc1nnc2sc(NC(=O)c3ccc(F)cc3)nn12,0,5.6*,-11,1,0,-7
O=C(Nc1ccc(Oc2cccc(Oc3ccc(NC(=O)c4ccccc4F)cc3)c2)cc1)c1ccccc1F,0,18*,12,-2,-1,-10
CNC(=O)[C@@H]1C[C@H](NCc2ccc(OC)c(C)c2C)CN1Cc1ccccc1,0,1,11,-4,nt,nt
CC(C)N(CCNc1ccnc(Nc2nc3ccccc3n2C)n1)C(C)C,0,-1,10,0,nt,nt
O=C(Nc1nc2ccc(F)cc2s1)c1cccc(Oc2ccccc2)c1,0,-1,-3,-11,nt,nt
CC(CCc1ccccc1)NC(=O)CC(C)(C)CC1=NS(=O)(=O)c2ccccc2N1 (stereo unspecified),2,-1,7,2,nt,nt
Cc1ccc(C(=O)N(CCc2ccccc2)CC(=O)Nc2sc(C)c(C)c2C(N)=O)cc1,0,3,-3,-20,nt,nt
CC(=O)NC(c1ccco1)c1cc(Cl)c2cccnc2c1O (stereo unspecified),0,15*,76*,32,0,-8
O=C(Nc1cc(Oc2ccccc2)cc([N+](=O)[O-])c1)c1cc(-c2ccccc2)nc2ccccc12,0,-1,-5,4,nt,nt
CCOc1cc(C)c(Cl)cc1S(=O)(=O)N1CCOCC1,0,-1,-1,-3,nt,nt
COc1cc(/C=C(\C#N)c2ccc([N+](=O)[O-])cc2)ccc1O,0,1,-14,5,nt,nt
CC(C)(C)c1ccc(/C=C2\SC(N3CCOCC3)=NC2=O)cc1,0,0,-4,0,nt,nt
